Among the test systems are NCI-H23 lung; NCI-H226 lung; NCI-H322M lung; HOP-62 NSCLC; NCI-H460 lung; HOP-92 NSCLC; NCI-H522 lung; A549/ATCC NSCLC; 786-0 renal; COLO 205 colon; DU-145 prostate; K-562 leukemia; MALME-3M melanoma; MDA-MB-231 breast; RXF 393 renal; SF-268 CNS; SF-295 CNS; SF-539 CNS; UACC-257 melanoma; M14 melanoma.
Common to all, as to experiment: NCI-60 one-dose screen, 48 h (100 = growth as untreated, 0 = no growth, -100 = all killed)
Holding throughout (settings): 10 µM unless noted

Among the data in PubChem BioAssay (NCI) are growth values, retold here.

“And” between values parts separate entries of the source, which are not always exact repeats. Equal entries are not always repeated. The panel holds about 83,000 compounds, 20% with a hit somewhere; the sample as a whole holds those more often.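 A percent growth of 40 corresponds to 60% growth inhibition; 0 means no net growth; -100 means all cells died. Active threshold: below 10.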 Unmarked numbers belong to inactive results. The source made the active and inactive calls.

Turning to `Cc1c(Cl)cc(Cl)c(N)c1Cl`, the growth in the assay on NCI-H23 lung is 103%; in the assay with NCI-H226 lung, 102%; in the assay on NCI-H322M lung it was 115%; with HOP-62 NSCLC, 107%; in the assay on NCI-H460 lung, 105%; in the assay on HOP-92 NSCLC, 76.9%. Besides, the growth in the assay with NCI-H522 lung is 97.4%; in the assay on A549/ATCC NSCLC, 107%; in the assay with 786-0 renal it was 109%; in the assay with COLO 205 colon, 108%; in the assay with DU-145 prostate it was 121%; in the assay on K-562 leukemia, 106%. The growth was 109% in the assay on MALME-3M melanoma; 98.9% with MDA-MB-231 breast; 108% with RXF 393 renal; 104% in the assay on SF-268 CNS; 102% with SF-295 CNS; 96.4% in the assay with SF-539 CNS. In addition, the growth is 106% in the assay with UACC-257 melanoma and 105% in the assay with M14 melanoma.

Regarding `O=C1C=CC(n2cc(F)c(=O)[nH]c2=O)O1` (stereo not given), the growth is 65.2% in the assay on NCI-H23 lung; 86% with NCI-H226 lung; 67.4% with NCI-H322M lung; 79.5% in the assay with HOP-62 NSCLC; 19.4% in the assay on NCI-H460 lung; 112% with HOP-92 NSCLC. Besides, the growth in the assay on NCI-H522 lung was 76.2%; in the assay on A549/ATCC NSCLC it was 50.7%; in the assay on 786-0 renal it was 70.9%; in the assay on COLO 205 colon, 59.4%; with DU-145 prostate, 61%; with K-562 leukemia, 52.1%. The growth was 58.9% in the assay with MALME-3M melanoma; 98.8% in the assay on MDA-MB-231 breast; 99% in the assay on RXF 393 renal; 85.8% in the assay with SF-268 CNS; 94.5% in the assay on SF-295 CNS; 8.79% (active) in the assay with SF-539 CNS. Moreover, the figures for the growth in the assay with UACC-257 melanoma and with M14 melanoma were 90.4% and 70.7%, respectively.

For `O=C(OCc1ccccc1)c1ccccc1`, the growth was 107% and 90.2% in the assay on NCI-H23 lung; 97.9% and 93.9% in the assay on NCI-H226 lung; 115% and 106% in the assay on NCI-H322M lung; 94.9% and 90.5% in the assay on HOP-62 NSCLC; 109% and 108% in the assay on NCI-H460 lung; 89.6% in the assay on HOP-92 NSCLC. Also, the growth is 111% and 79.6% in the assay on NCI-H522 lung; 95.3% and 86.6% with A549/ATCC NSCLC; 95.1% and 96.5% with 786-0 renal; 101% in the assay on COLO 205 colon; 118% and 101% in the assay with DU-145 prostate; 104% with K-562 leukemia. The growth is 109% and 102% in the assay on MALME-3M melanoma; 88.2% and 102% in the assay on MDA-MB-231 breast; 91.4% in the assay on RXF 393 renal; 114% and 99.1% in the assay on SF-268 CNS; 108% and 103% in the assay with SF-295 CNS; 107% and 94.9% in the assay on SF-539 CNS. For the same compound, the growth with UACC-257 melanoma was 95.6% and 85%; in the assay on M14 melanoma, 104% and 91%.

Regarding `NC(=O)Cc1nc(O)cc(=O)[nH]1`, the growth is 107% with NCI-H23 lung; 99.1% with NCI-H226 lung; 103% with NCI-H322M lung; 81.6% in the assay with HOP-62 NSCLC; 105% in the assay on NCI-H460 lung; 91.7% with HOP-92 NSCLC. Also, the growth in the assay on NCI-H522 lung is 77%; in the assay with A549/ATCC NSCLC it was 89.8%; in the assay with 786-0 renal, 98.4%; with COLO 205 colon, 108%; in the assay on DU-145 prostate it was 115%; in the assay on K-562 leukemia it was 102%. In addition, the growth in the assay with MALME-3M melanoma is 103%; in the assay on MDA-MB-231 breast, 96.5%; in the assay on RXF 393 renal, 107%; in the assay with SF-268 CNS, 102%; in the assay with SF-295 CNS, 96.5%; with SF-539 CNS, 101%. Besides, the results for the growth in the assay with UACC-257 melanoma and in the assay with M14 melanoma were 86.4% and 101%, respectively.

With `CCCC(=O)Oc1ccc2ccccc2c1`, the growth with NCI-H23 lung is 98.7%; with NCI-H226 lung it was 103%; in the assay on NCI-H322M lung it was 109%; in the assay on HOP-62 NSCLC it was 89.9%; in the assay on NCI-H460 lung, 98%; with HOP-92 NSCLC, 89.5%. Also, the growth in the assay with NCI-H522 lung was 96.8%; with A549/ATCC NSCLC, 97.3%; in the assay on 786-0 renal, 101%; in the assay on COLO 205 colon it was 99.2%; in the assay with DU-145 prostate, 111%; with K-562 leukemia, 95.7%. In addition, the growth with MALME-3M melanoma was 111%; in the assay with MDA-MB-231 breast, 95.8%; with RXF 393 renal, 112%; in the assay on SF-268 CNS, 105%; in the assay with SF-295 CNS, 96.7%; with SF-539 CNS, 98.3%. The growth in the assay on UACC-257 melanoma was 90.8%; in the assay with M14 melanoma it was 97.5%.

Take `OC1CCCN(Cc2ccccc2)C1` (stereo not given): the growth with NCI-H23 lung is 103%; with NCI-H226 lung, 106%; in the assay on NCI-H322M lung, 113%; in the assay on HOP-62 NSCLC, 107%; in the assay with NCI-H460 lung it was 107%; in the assay with HOP-92 NSCLC, 106%. Further, the growth in the assay on NCI-H522 lung was 101%; with A549/ATCC NSCLC, 85.4%; with 786-0 renal, 115%; with COLO 205 colon it was 102%; in the assay on DU-145 prostate it was 121%; with K-562 leukemia, 111%. In addition, the growth with MALME-3M melanoma was 104%; in the assay on MDA-MB-231 breast it was 103%; with RXF 393 renal, 107%; in the assay on SF-268 CNS, 102%; in the assay on SF-295 CNS, 114%; with SF-539 CNS it was 109%. The growth in the assay with UACC-257 melanoma was 93.9%; in the assay with M14 melanoma it was 98.7%.

On to `CCOC(=O)c1ccc(N2C(=O)C(Cl)(c3ccccc3)C2c2ccco2)cc1` (stereo not given), for which the growth in the assay with NCI-H23 lung was 70.4%; with NCI-H226 lung it was 81.1%; in the assay with NCI-H322M lung, 83.8%; in the assay with HOP-62 NSCLC, 110%; in the assay with NCI-H460 lung, 84.2%; in the assay with HOP-92 NSCLC it was 63.7%. Further, the growth is 34.2% in the assay with NCI-H522 lung; 86.2% in the assay with A549/ATCC NSCLC; 80.9% in the assay with 786-0 renal; 96.7% with COLO 205 colon; 65.4% in the assay with DU-145 prostate; 31.1% in the assay with K-562 leukemia. The growth with MALME-3M melanoma is 86.7%; with MDA-MB-231 breast it was 80%; with RXF 393 renal, 99.7%; with SF-268 CNS it was 77.8%; in the assay with SF-295 CNS it was 86.4%; in the assay with SF-539 CNS it was 96.2%. Besides, the growth in the assay on UACC-257 melanoma was 89.7%; with M14 melanoma, 98.7%.
